According to PubChem BioAssay (EPA / NIEHS):
Active and inactive are the calls of the source. The calls were made as follows: active = hit-call score of the fitted dose curve at least 0.9, where 1 is the maximum; inactive = score below 0.9.

Assays:
Settings in all cases: mRNA level, 48 h; actives raise or lower the signal
[1] = read-out: Nuclear factor erythroid 2-related factor 2 (Homo sapiens) (UniProt Q16236); test: LTEA_HepaRG_NFE2L2: Life Technologies and Expression Analysis (LTEA) Assay for Nuclear factor erythroid 2-related factor 2 (NFE2L2) Transcription Factor using HepaRG (AID 2283527)
In short: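 HepaRG, 48 h dosing, 8-pt half-log series from 100 uM in 0.5% DMSO, duplicates. Read-out: NFE2L2 mRNA by qRT-PCR (ACTB/GAPDH/POLR2A normalization). Bidirectional curve fit vs DMSO baseline.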

[2] = read-out: succinate dehydrogenase complex iron sulfur subunit B (SDHB), SDHB (gene 6390); test: LTEA_HepaRG_SDHB: Life Technologies and Expression Analysis (LTEA) Assay for succinate dehydrogenase complex iron sulfur subunit B (SDHB) using HepaRG (AID 2283528)
In short: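 HepaRG, 48 h exposure, 8-pt half-log series from 100 uM in 0.5% DMSO, duplicates. Readout: SDHB mRNA by Fluidigm qRT-PCR vs housekeeping genes; bidirectional fit relative to DMSO.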

[3] = read-out: Signal transducer and activator of transcription 3 (Homo sapiens) (UniProt P40763); test: LTEA_HepaRG_STAT3: Life Technologies and Expression Analysis (LTEA) Assay for Signal transducer and activator of transcription (STAT3) using HepaRG (AID 2283529)
In short: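 HepaRG, 48 h exposure, 8-pt half-log series (top 100 uM), 0.5% DMSO vehicle, duplicates. Readout: STAT3 transcript by Fluidigm qRT-PCR, housekeeping-normalized; bidirectional fit vs DMSO baseline.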

[4] = read-out: solute carrier (SLCO1B1), SLCO1B1 (gene 10599); test: LTEA_HepaRG_SLCO1B1: Life Technologies and Expression Analysis (LTEA) Assay for solute carrier (SLCO1B1) using HepaRG (AID 2283530)
In short: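 Gain or loss of SLCO1B1 mRNA is fitted against the 0.5% DMSO vehicle in human HepaRG liver cells treated 48 h at up to 100 uM in half-log steps. Expression comes from qRT-PCR normalized to endogenous controls.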

[5] = read-out: sulfotransferase 2A1 (SULT2A1), SULT2A1 (gene 6822); test: LTEA_HepaRG_SULT2A1: Life Technologies and Expression Analysis (LTEA) Assay for sulfotransferase 2A1 (SULT2A1) using HepaRG (AID 2283531)
In short: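 Cells were plated and cultured 48 h, switched to serum-free induction medium, then dosed in duplicate for 48 h (8 concentrations, max 100 uM). RNA was isolated and SULT2A1 expression measured by qRT-PCR; gain or loss of signal fitted relative to DMSO.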

[6] = read-out: Transforming Growth Factor (TGFA), TGFA (gene 7039); test: LTEA_HepaRG_TGFA: Life Technologies and Expression Analysis (LTEA) Assay for Transforming Growth Factor (TGFA) using HepaRG (AID 2283532)
In short: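 qRT-PCR read-out of TGFA transcript, normalized to three housekeeping genes, fitted bidirectionally against 0.5% DMSO baseline. Human HepaRG cultures received chemicals for 48 h at eight half-log concentrations, top 100 uM.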

[7] = read-out: Transforming Growth Factor (TGFB1), TGFB1 (gene 7040); test: LTEA_HepaRG_TGFB1: Life Technologies and Expression Analysis (LTEA) Assay for Transforming Growth Factor (TGFB1) Transporter using HepaRG (AID 2283533)
In short: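 Expression change of TGFB1 in human HepaRG cells is measured after a 48 h chemical exposure, up to 100 uM in 0.5% DMSO vehicle. Curves are fitted in both directions relative to the DMSO baseline.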

TIMP1, TIMP1 (gene 7076) = test: LTEA_HepaRG_TIMP1: Life Technologies and Expression Analysis (LTEA) Assay for TIMP1 using HepaRG (AID 2283534)
In short: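 We dosed human liver HepaRG cultures for 48 hours with up to 100 uM test chemical and measured TIMP1 expression by qRT-PCR. Activity in either direction is fitted relative to the 0.5% DMSO vehicle.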

[8] = read-out: Tumor necrosis factor receptor 1 (TNFRSF1A), TNFRSF1A (gene 7132); test: LTEA_HepaRG_TNFRSF1A: Life Technologies and Expression Analysis (LTEA) Assay for Tumor necrosis factor receptor 1 (TNFRSF1A) using HepaRG (AID 2283535)
In short: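 Expression of TNFRSF1A in human HepaRG liver cells was measured by qRT-PCR 48 h after chemical dosing (maximum 100 uM). Bidirectional curve fitting used 0.5% DMSO as baseline.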

[9] = read-out: Thyroid Hormone Responsive (THRSP), THRSP (gene 7069); test: LTEA_HepaRG_THRSP: Life Technologies and Expression Analysis (LTEA) Assay for Thyroid Hormone Responsive (THRSP) using HepaRG (AID 2283536)
In short: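 qRT-PCR read-out (Fluidigm TaqMan), housekeeping-normalized (ACTB/GAPDH/POLR2A). HepaRG, 48 h chemical exposure, 8-pt half-log series from 100 uM in 0.5% DMSO, duplicates. Bidirectional curve fit vs 0.5% DMSO baseline.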

Measured: AC50

Signal transducer and activator of transcription 3 (Homo sapiens), sequence (P40763 whole entry, looked up): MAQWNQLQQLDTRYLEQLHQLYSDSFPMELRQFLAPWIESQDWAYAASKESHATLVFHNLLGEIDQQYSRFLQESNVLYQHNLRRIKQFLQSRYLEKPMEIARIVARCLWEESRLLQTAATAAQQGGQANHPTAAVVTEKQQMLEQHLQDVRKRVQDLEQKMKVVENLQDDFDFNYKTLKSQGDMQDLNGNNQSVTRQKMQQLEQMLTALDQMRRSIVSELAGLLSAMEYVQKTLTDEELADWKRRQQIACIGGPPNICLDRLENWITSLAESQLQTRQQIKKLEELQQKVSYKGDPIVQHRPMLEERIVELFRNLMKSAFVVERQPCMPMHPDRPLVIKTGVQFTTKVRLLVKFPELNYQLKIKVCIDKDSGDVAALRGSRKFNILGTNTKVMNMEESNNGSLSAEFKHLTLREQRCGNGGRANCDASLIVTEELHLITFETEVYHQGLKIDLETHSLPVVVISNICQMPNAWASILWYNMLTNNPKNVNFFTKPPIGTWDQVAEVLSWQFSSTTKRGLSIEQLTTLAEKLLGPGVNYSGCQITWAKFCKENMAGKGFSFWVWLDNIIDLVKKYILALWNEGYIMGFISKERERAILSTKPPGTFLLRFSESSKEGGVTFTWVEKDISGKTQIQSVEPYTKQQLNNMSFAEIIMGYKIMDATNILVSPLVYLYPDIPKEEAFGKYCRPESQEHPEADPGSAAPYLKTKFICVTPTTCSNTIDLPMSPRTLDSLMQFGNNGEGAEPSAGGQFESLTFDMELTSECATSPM
Nuclear factor erythroid 2-related factor 2 (Homo sapiens), sequence (Q16236 whole entry, looked up): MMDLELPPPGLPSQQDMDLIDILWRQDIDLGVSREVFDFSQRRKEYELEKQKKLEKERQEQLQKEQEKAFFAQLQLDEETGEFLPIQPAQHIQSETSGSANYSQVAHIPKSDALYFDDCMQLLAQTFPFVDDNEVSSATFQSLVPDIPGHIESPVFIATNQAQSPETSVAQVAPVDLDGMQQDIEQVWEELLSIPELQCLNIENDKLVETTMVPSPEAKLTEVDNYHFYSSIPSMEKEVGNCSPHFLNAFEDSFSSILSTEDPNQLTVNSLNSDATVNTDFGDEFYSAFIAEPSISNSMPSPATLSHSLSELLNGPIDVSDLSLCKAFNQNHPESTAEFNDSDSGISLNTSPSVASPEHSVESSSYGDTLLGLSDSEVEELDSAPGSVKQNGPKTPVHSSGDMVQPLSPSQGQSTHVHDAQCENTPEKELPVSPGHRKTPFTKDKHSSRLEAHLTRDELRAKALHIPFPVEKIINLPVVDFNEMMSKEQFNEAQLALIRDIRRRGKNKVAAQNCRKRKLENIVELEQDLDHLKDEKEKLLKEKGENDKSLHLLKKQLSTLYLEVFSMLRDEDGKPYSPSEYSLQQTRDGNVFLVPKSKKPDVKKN

CCCOc1nn(C(=O)NS(=O)(=O)c2ccccc2C(=O)OC)c(=O)n1C
inactive: all assays above

CCOP(=S)(OCC)SCCSCC
not listed: [3]
inactive: all other assays above

Nc1c(Cl)cc([N+](=O)[O-])cc1Cl
inactive: [1] | [6] | [7]
active: [2] 50 µM | [3] 25 µM | [4] 50 µM | [5] 50 µM | TIMP1, TIMP1 (gene 7076) 74 µM | [8] 74.1 µM | [9] 42.3 µM

CCc1cccc(CC)c1N(COC)C(=O)CCl
not listed: [8]
inactive: all other assays above

CCOP(=S)(OCC)Oc1ccc2c(C)c(Cl)c(=O)oc2c1
active: [1] 22.2 µM | [9] 14.8 µM
not listed: [5] | [8]
inactive: all other assays above

CCOC(=O)COc1cc(-c2nn(C)c(OC(F)F)c2Cl)c(F)cc1Cl
not listed: [5] | [8]
inactive: all other assays above

CON=C(C(=O)OC)c1ccccc1CON=C(C)c1cccc(C(F)(F)F)c1
active: [9] 50 µM
inactive: all other assays above

CNC(=O)ON=C(C)SC
not listed: [5] | [8]
inactive: all other assays above

O=c1ccc(=O)[nH][nH]1
inactive: all assays above

S=C1NCCN1
active: [4] 0.24 µM
not listed: [3] | [8]
inactive: all other assays above

CCOP(=O)(OCC)Oc1cc(C)nc(C(C)C)n1
not listed: [5] | [8]
inactive: all other assays above

CC(C)[C@H](C(=O)O[C@H](C#N)c1cccc(Oc2ccccc2)c1)c1ccc(Cl)cc1
inactive: all assays above

C[Si](Cn1cncn1)(c1ccc(F)cc1)c1ccc(F)cc1
inactive: [2] | [3] | TIMP1, TIMP1 (gene 7076)
active: [1] 39.3 µM | [4] 74.4 µM | [5] 73.5 µM | [6] 65.1 µM | [7] 34.1 µM | [9] 5.9 µM

CSc1nc(NC(C)C)nc(NC(C)C)n1
active: [4] 50 µM | [9] 76.7 µM
not listed: [5] | [8]
inactive: all other assays above

CN(C)C(=O)Nc1cccc(C(F)(F)F)c1
active: [1] 50 µM | [4] 50 µM | TIMP1, TIMP1 (gene 7076) 78.8 µM | [8] 81 µM
inactive: all other assays above

CCCSP(=O)(OCC)Oc1ccc(Br)cc1Cl (centres undefined)
not listed: [3]
inactive: all other assays above

CCCOCC(=Nc1ccc(Cl)cc1C(F)(F)F)n1ccnc1
active: [3] 50 µM | [4] 15.8 µM | [5] 66.6 µM | [6] 92.4 µM | [7] 50 µM | TIMP1, TIMP1 (gene 7076) 88.9 µM | [8] 93.7 µM | [9] 19.1 µM
inactive: [1] | [2]

COP(=O)(OC)OC(Br)C(Cl)(Cl)Br (centres undefined)
active: [5] 50 µM
not listed: [3] | [8]
inactive: all other assays above

CC(=NC#N)N(C)Cc1ccc(Cl)nc1
inactive: all assays above

CCCCN(CC)c1c([N+](=O)[O-])cc(C(F)(F)F)cc1[N+](=O)[O-]
not listed: [5]
inactive: all other assays above

CC(COc1ccc(Oc2ccccc2)cc1)Oc1ccccn1 (centres undefined)
active: [9] 16.3 µM
not listed: [5] | [8]
inactive: all other assays above

CCC(CC)Nc1c([N+](=O)[O-])cc(C)c(C)c1[N+](=O)[O-]
active: [4] 50 µM | [9] 36.7 µM
not listed: [8]
inactive: all other assays above

C=C(C)[C@H]1Cc2c(ccc3c2O[C@@H]2COc4cc(OC)c(OC)cc4[C@@H]2C3=O)O1
active: [1] 7.62 µM | [2] 0.358 µM | [4] 12.3 µM | [6] 7.78 µM | TIMP1, TIMP1 (gene 7076) 11.1 µM | [9] 1.36 µM
inactive: [3] | [7]

CN1COCN(Cc2cnc(Cl)s2)C1=N[N+](=O)[O-]
not listed: [5]
inactive: all other assays above

C[N+]1(C)CCCCC1
not listed: [3] | [8]
inactive: all other assays above

C#CC(C)(C)NC(=O)c1cc(Cl)cc(Cl)c1
not listed: [5]
inactive: all other assays above

CC(C)N(C(=O)SCC(Cl)=C(Cl)Cl)C(C)C
not listed: [3]
inactive: all other assays above

CNC(=O)ON=C(SC)C(=O)N(C)C
not listed: [5]
inactive: all other assays above

COP(=O)(NC(C)=O)SC (centres undefined)
not listed: [5] | [8]
inactive: all other assays above

COP(=O)(OC)C(O)C(Cl)(Cl)Cl (centres undefined)
active: TIMP1, TIMP1 (gene 7076) 0.0702 µM | [8] 0.109 µM
not listed: [5]
inactive: all other assays above

N#CSCSC#N
active: [9] 50 µM
not listed: [5]
inactive: all other assays above

CCOP(=S)(Oc1cnc(C(C)(C)C)nc1)OC(C)C (centres undefined)
active: [9] 68.5 µM
not listed: [8]
inactive: all other assays above

CCCCOC(=O)[C@@H](C)Oc1ccc(Oc2ccc(C#N)cc2F)cc1
not listed: [5]
inactive: all other assays above
